Measurements from PubChem BioAssay (NCI).
This is part of a sample that, as a whole, favours compounds with a hit. Of some 79,000 tested, about 15% had one in any assay. Activity calls are given as the source filed them. Cut-off read from the data, not from the text of the source: active = growth inhibition above about 70%; inactive = the rest.

What was measured:
[1] = NCI Yeast Anticancer Drug Screen. Data for the rad52 strain (AID 147);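 note: 0% = growth of vehicle-treated control cultures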; details: S. cerevisiae rad52 mutant growth inhibition, stronger effect = higher value
How it was run: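 Compounds are applied to a genetically defined yeast strain lacking normal DNA damage repair, and inhibition of growth is expressed relative to cultures given vehicle only.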

[2] = NCI Yeast Anticancer Drug Screen. Data for the wt1 strain (AID 149);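 note: 0% = growth of vehicle-treated wt1 cultures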; details: S. cerevisiae wt1 strain (SPY 50644) growth inhibition, stronger effect = higher value
How it was run: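 Measured: growth of wt1 yeast under compound versus vehicle treatment, reported as inhibition.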

[3] = NCI Yeast Anticancer Drug Screen. Data for the rad50EPP+ strain (AID 151);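 note: 0% = growth of vehicle-treated control cultures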; details: S. cerevisiae rad50 mutant strain, stronger effect = higher value
How it was run: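 Compounds were applied to the rad50EPP+ yeast strain, which bears a defined DNA repair alteration, and growth inhibition was determined relative to vehicle-treated cultures.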

[4] = NCI Yeast Anticancer Drug Screen. Data for the mgt1 strain (AID 153); details: S. cerevisiae mgt1 mutant growth inhibition, stronger effect = higher value
How it was run: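 Strain: mgt1 yeast, one of a set carrying defined DNA damage repair or cell cycle control alterations. Compound-treated growth compared with vehicle.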

[5] = NCI Yeast Anticancer Drug Screen. Data for the rad50 strain (AID 155);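 note: 0% = growth of vehicle-only cultures of the same strain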; details: S. cerevisiae rad50 strain growth inhibition, stronger effect = higher value
How it was run: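 Growth of the mutant yeast was measured after compound exposure and referenced to vehicle-treated cultures.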

[6] = NCI Yeast Anticancer Drug Screen. Data for the mec2-1 strain (AID 157); details: S. cerevisiae mec2-1 strain, stronger effect = higher value
How it was run: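 Strain: mec2-1 (DNA repair/cell cycle alteration). Compound exposure, then growth measured; inhibition expressed relative to vehicle.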

[7] = NCI Yeast Anticancer Drug Screen. Data for the rad14 strain (AID 159);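 note: 0% = growth of vehicle-treated control cultures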; details: S. cerevisiae rad14 strain growth inhibition, stronger effect = higher value
How it was run: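 Here, inhibition of yeast growth was measured after compound exposure, using a strain with a genetic defect in DNA damage repair and vehicle-treated cultures as the reference.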

[8] = NCI Yeast Anticancer Drug Screen. Data for the bub3 strain (AID 167); details: S. cerevisiae bub3 mutant strain, stronger effect = higher value
How it was run: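 Whole-cell yeast assay. The mutant strain was incubated with compounds, and growth inhibition was determined by comparison with vehicle-treated cells.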

[9] = NCI Yeast Anticancer Drug Screen. Data for the wt2 strain (AID 169);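 note: 0% = growth of vehicle-treated yeast cultures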; details: S. cerevisiae wt2 strain growth inhibition, stronger effect = higher value
How it was run: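 This strain belongs to a panel of yeast strains with defined genetic alterations in DNA damage repair or cell cycle control. Compounds are applied, and growth inhibition is measured against vehicle-treated cultures.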

[10] = NCI Yeast Anticancer Drug Screen. Data for the mlh1 strain (AID 171);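 note: 0% = growth of vehicle-treated control cultures of the same strain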; details: S. cerevisiae mlh1 strain growth inhibition, stronger effect = higher value
How it was run: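 Growth of the mutant yeast strain after compound exposure, expressed as inhibition relative to vehicle-only controls.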

[11] = NCI Yeast Anticancer Drug Screen. Data for the sgs1 strain (AID 173);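 note: 0% = growth of vehicle-only control cultures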; details: S. cerevisiae sgs1 mutant, stronger effect = higher value
How it was run: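 Growth of a yeast strain bearing a defined genetic alteration is measured after compound treatment. Inhibition is expressed relative to vehicle-only controls.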

[12] = NCI Yeast Anticancer Drug Screen. Data for the rad18 strain (AID 177); details: S. cerevisiae rad18 mutant growth inhibition, stronger effect = higher value
How it was run: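 Growth of the mutant yeast strain after compound exposure, normalised to vehicle-only cultures.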

[13] = NCI Yeast Anticancer Drug Screen. Data for the sgs1 mgt1 strain (AID 161);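 note: 0% = growth of cultures given vehicle only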; details: S. cerevisiae sgs1 mgt1 strain, stronger effect = higher value
How it was run: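 Test agents were incubated with a DNA-repair-mutant yeast strain. Growth was then read and compared against vehicle-treated controls.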

[14] = NCI Yeast Anticancer Drug Screen. Data for the CLN2oe strain (AID 163);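 note: 0% = growth of vehicle-only control cultures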; details: S. cerevisiae CLN2oe strain, stronger effect = higher value
How it was run: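 Growth of a genetically modified yeast strain is measured after compound exposure and compared with cultures given vehicle alone.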

[15] = NCI Yeast Anticancer Drug Screen. Data for the cln2 rad14 strain (AID 165);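 note: 0% = growth equal to vehicle treated cultures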; details: S. cerevisiae cln2 rad14 strain, stronger effect = higher value
How it was run: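 Compounds are applied to the cln2 rad14 yeast strain, and growth is then compared with that of vehicle-treated cultures to give inhibition.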

[16] = at 5.0 µM (retest, dose inferred, filed as 0.5)
[17] = at 50.0 µM (retest, dose inferred, filed as 5.0)

Measured: growth inhibition

O=NN(CCCl)C(=O)NC1CCCCC1
active: [12]; at 11.0 µM 84% | [12]; at 33.0 µM 92%
inactive: [1]; at 1.2 µM 6% | [1]; at 3.7 µM 11% | [1]; at 11.0 µM 33% | [1]; at 33.0 µM 44% | [1]; at 100.0 µM 50% | [2]; at 1.2 µM -2% | [2]; at 3.7 µM -1% | [2]; at 11.0 µM 1% | [2]; at 33.0 µM 5% | [2]; at 100.0 µM -5% | [3]; at 1.2 µM 16% | [3]; at 3.7 µM 24% | [3]; at 11.0 µM 45% | [3]; at 33.0 µM 61% | [3]; at 100.0 µM 49% | [4]; at 1.2 µM -3% | [4]; at 3.7 µM -2% | [4]; at 11.0 µM 1% | [4]; at 33.0 µM 2% | [4]; at 100.0 µM 10% | [5]; at 1.2 µM 5% | [5]; at 3.7 µM 12% | [5]; at 11.0 µM 39% | [5]; at 33.0 µM 55% | [5]; at 100.0 µM 52% | [6]; at 1.2 µM -1% | [6]; at 3.7 µM 4% | [6]; at 11.0 µM 10% | [6]; at 33.0 µM 13% | [6]; at 100.0 µM 13% | [7]; at 1.2 µM 1% | [7]; at 3.7 µM 7% | [7]; at 11.0 µM 13% | [7]; at 33.0 µM 15% | [7]; at 100.0 µM 14% | [8]; at 1.2 µM -4% | [8]; at 3.7 µM -3% | [8]; at 11.0 µM 3% | [8]; at 33.0 µM 14% | [8]; at 100.0 µM 12% | [9]; at 1.2 µM -3% | [9]; at 3.7 µM -2% | [9]; at 11.0 µM 2% | [9]; at 33.0 µM 11% | [9]; at 100.0 µM 49% | [10]; at 1.2 µM 0% | [10]; at 3.7 µM 1% | [10]; at 11.0 µM 8% | [10]; at 33.0 µM 11% | [10]; at 100.0 µM 17% | [11]; at 1.2 µM 4% | [11]; at 3.7 µM 7% | [11]; at 11.0 µM 22% | [11]; at 33.0 µM 34% | [11]; at 100.0 µM 43% | [12]; at 1.2 µM 29% | [12]; at 3.7 µM 46% | [12]; at 100.0 µM 53%

Clc1c(Cl)c(Cl)c2c(nnn2C2CCCO2)c1Cl (stereo not given)
inactive: [1]; at 1.2 µM 10% | [1]; at 3.7 µM 19% | [1]; at 11.0 µM 24% | [1]; at 33.0 µM 33% | [1]; at 100.0 µM 58% | [2]; at 1.2 µM 0% | [2]; at 3.7 µM -1% | [2]; at 11.0 µM -5% | [2]; at 33.0 µM 11% | [2]; at 100.0 µM 46% | [3]; at 1.2 µM -32% | [3]; at 3.7 µM -10% | [3]; at 11.0 µM -9% | [3]; at 33.0 µM -4% | [3]; at 100.0 µM 35% | [5]; at 1.2 µM 5% | [5]; at 3.7 µM -1% | [5]; [16] 4% | [5]; at 11.0 µM 6% | [5]; at 33.0 µM 14% | [5]; [17] 38% | [5]; at 100.0 µM 48% | [6]; at 1.2 µM 2% | [6]; at 3.7 µM -1% | [6]; [16] 12% | [6]; at 11.0 µM 10% | [6]; at 33.0 µM 8% | [6]; [17] 48% | [7]; at 1.2 µM -11% | [7]; at 3.7 µM -8% | [7]; at 11.0 µM -1% | [7]; at 33.0 µM 12% | [13]; [16] -1% | [14]; at 1.2 µM -11% | [14]; at 3.7 µM 1% | [14]; at 11.0 µM 0% | [14]; at 33.0 µM 9% | [14]; at 100.0 µM 33% | [15]; [16] 8% | [15]; [17] 62% | [8]; at 1.2 µM -7% | [8]; at 3.7 µM -8% | [8]; [16] 18% | [8]; at 11.0 µM -22% | [8]; at 33.0 µM 11% | [8]; [17] 60% | [8]; at 100.0 µM 50% | [9]; at 1.2 µM -14% | [9]; at 3.7 µM -2% | [9]; at 11.0 µM 6% | [9]; at 33.0 µM 60%
active: [5]; at 50.0 µM 78.3% | [6]; at 50.0 µM 85.2% | [6]; at 100.0 µM 76% | [7]; at 100.0 µM 75% | [13]; [17] 80% | [13]; at 50.0 µM 78% | [15]; at 50.0 µM 74.8% | [8]; at 50.0 µM 83.2% | [9]; at 100.0 µM 97%
